Most compounds without a hit are left out; they make up all but 11% or so of the library.
HPGD block = inhibitors of human 15-hydroxyprostaglandin dehydrogenase (HPGD); Potency, µM, for the others: at the highest dose activity change, negative = inhibition, usual class: inhibitors; purified HPGD, NADH fluorescence kinetic, PGE2 substrate; P15428; 4.3% of 150,000 active; active = well fitted inhibition curve with a large enough effect, not every such curve was filed as active; inconclusive = small, poorly fitted or top-dose-only effect, or another doubt; inactive = no such curve, though single readings can be large or run the other way; also: potency is read from the fitted curve at half-maximal effect
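20 nM HPGD preincubated 15 min at room temperature with compound in 50 mM Tris-HCl pH 8, 0.01% Tween 20. Started with 1 mM NAD+ and 30 uM prostaglandin E2; NADH fluorescence (360/450 nm) read 5 times over 30-s intervals, last minus first.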
IMPase cell inh = IMPase inhibition in cells; 120,000 tested, under 10 active; inhibition (IP1 accumulation), % at 46.1 µM; AID 901; P97697; CHO-M1 cells, IP1 accumulation, HTRF TR-FRET ratio; active = well fitted curve in the direction sought with a large enough effect in the signal ratio, not every such curve was filed as active; inconclusive = small, poorly fitted or top-dose-only effect, or a change in a side signal; inactive = no such curve, though single readings can be large or run the other way; the % refers to the signal ratio;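 also: cells stimulated with carbachol in lithium chloride buffer; plate controls were DMSO basal wells for no effect and reference inhibitor wells for full effect; higher means more IMPase inhibition seen as more IP1 and lower FRET ratio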
Target sequence (P97697 whole entry, looked up): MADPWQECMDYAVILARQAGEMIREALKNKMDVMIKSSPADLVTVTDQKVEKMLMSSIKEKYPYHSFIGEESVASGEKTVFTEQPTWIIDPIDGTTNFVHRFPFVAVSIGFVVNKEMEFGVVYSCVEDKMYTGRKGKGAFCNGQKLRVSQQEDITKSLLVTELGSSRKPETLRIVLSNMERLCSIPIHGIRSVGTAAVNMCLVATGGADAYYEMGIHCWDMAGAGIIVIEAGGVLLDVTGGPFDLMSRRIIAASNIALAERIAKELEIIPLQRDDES
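In this qHTS, compounds (final up to 46 uM) act on CHO-M1 cells that are then activated through the M1 receptor with carbachol, in pH 7.4 buffer containing 50 mM LiCl, for 30 min. IP1 accumulation is quantified by the IP-One immunoassay.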
NPSR antagonist = neuropeptide S receptor (human) antagonism, cAMP. Q6W5P4. CHO-NPSR cells, cAMP TR-FRET, antagonist mode. 1% of 220,000 active. Potency, µM (titrated, usually from 38.3 µM), for the others: at the highest dose activity change, negative = inhibition, hits mostly inhibitors; also: potency is read from the fitted curve at half-maximal effect; nearly all actives have a fitted effect of over 50% in size
IMPase Li cell = cell-permeable IMPase inhibitors with lithium potentiation. CHO-M1 cells, IP1 TR-FRET (IP-One), carbachol + lithium. Potency, µM (titrated, usually from 59.4 µM), for the others: at the highest dose activity, negative = IMPase inhibition, hits mostly inhibitors. 0.35% of 210,000 active. AID 1457;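 also: IP1 builds up when IMPase is blocked and the TR-FRET signal falls; potency is read from the fitted curve at half-maximal effect; plate controls were basal vehicle for no effect and high inhibitor control for full effect; nearly all actives have a fitted effect of over 50% in size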
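Concentration–response in CHO-M1 cells, lithium-potentiated; 30 min at 37C. IP1 detected by competitive TR-FRET after 10 min lysis at RT. Hill-fitted AC50.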
ALDH1A1 block = blocks purified human ALDH1A1 activity | P00352 | Purified ALDH1A1, NADH fluorescence, propionaldehyde substrate | Potency, µM (series often up to 75.3 µM), for the others: at the top dose activity, negative = inhibition, usual class: inhibitors | 7.3% of 220,000 active | AID 1030; active = well fitted inhibition curve with a large enough effect, not every such curve was filed as active; inconclusive = small, poorly fitted or top-dose-only effect, or another doubt; inactive = no such curve, though single readings can be large or run the other way;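 also: potency is read from the fitted curve at half-maximal effect; plate controls were no enzyme wells and a reference inhibitor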
Target sequence (P00352 whole entry, looked up): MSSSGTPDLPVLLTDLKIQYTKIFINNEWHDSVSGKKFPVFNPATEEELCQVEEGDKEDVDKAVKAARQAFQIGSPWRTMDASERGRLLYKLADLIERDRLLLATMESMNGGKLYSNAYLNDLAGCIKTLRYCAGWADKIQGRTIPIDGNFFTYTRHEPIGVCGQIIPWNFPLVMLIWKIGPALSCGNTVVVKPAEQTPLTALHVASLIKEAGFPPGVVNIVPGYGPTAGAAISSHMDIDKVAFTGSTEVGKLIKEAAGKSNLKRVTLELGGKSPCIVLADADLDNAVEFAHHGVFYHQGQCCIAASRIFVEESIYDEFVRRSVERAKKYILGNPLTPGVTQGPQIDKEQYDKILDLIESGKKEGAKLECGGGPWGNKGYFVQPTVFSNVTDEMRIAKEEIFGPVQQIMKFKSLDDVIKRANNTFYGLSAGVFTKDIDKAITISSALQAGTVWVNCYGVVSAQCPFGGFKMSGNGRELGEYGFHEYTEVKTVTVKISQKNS
PNC assembly inh = blocks assembly of the perinucleolar compartment. 3.1% of 140,000 active. PC3M PTB-GFP, PNC prevalence imaging, 16 h; stronger effect = lower value. activity change (PNC), negative = inhibition, % at 10 µM;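 active = readout at or below -70, meaning at least 70% loss of cells showing the perinucleolar compartment, a nuclear body marking cancer cells; inconclusive = readout between -30 and a set limit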;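 also: plate controls were DMSO wells for no effect and camptothecin positive control wells for full effect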
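PC3M cells stably expressing PTB-GFP, 750–1000 cells/well, treated 16 h at 37 °C with compound (23 nl of library stock), in duplicate. After paraformaldehyde fixation and Hoechst stain, imaged at 20x; PNC prevalence scored by image analysis.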
Numbers without * were called inactive; ? = inconclusive; · = no result shown; ! = a repeat was not active; [ ] = dose if it differs, or a comment. Unless noted, calls follow the shape of the dose curve; as a rule, active = well fitted curve in the direction sought with a large enough effect; inconclusive = small, poorly fitted or top-dose-only effect, or another doubt; inactive = no such curve, though single readings can be large; an effect the other way counts as inactive or inconclusive. Unless noted, % is scaled to controls: 0 for no effect and ±100 for the full control effect.

SMILES	HPGD block	IMPase cell inh	NPSR antagonist	IMPase Li cell	ALDH1A1 block	PNC assembly inh
COc1cc(NC(=O)c2cc3c(=O)n(C)c4ccccc4c3n2C)cc(OC)c1OC	?	?	-15%[46.1 µM]	3.5µM*	?	24
O=c1c2cn[nH]c2[nH]c(=S)n1-c1ccccc1	28µM*	10	-6%[46.1 µM]	15%	?	?
O=C(C1CCC(CNc2c(N3CCCCC3)c(=O)c2=O)CC1)N1CCCCC1 (stereo not drawn)	0.4µM*	4	-6%[46.1 µM]	-3%[38.3 µM]	-1%	-23
Cc1cc(C(=O)NCc2cc(C(=O)O)co2)co1	·	·	10%	-6%	9%	·
CC(Sc1ccc2c(c1)OCCO2)C(=O)Nc1ccc2c(c1)OCO2 (stereo not drawn)	-6%	-5	-8%[46.1 µM]	-2%[38.3 µM]	10µM*	-8
Cc1cc(C(=O)N(C)C)sc1-c1ccccc1	6.3µM*	?	12%[46.1 µM]	-7%	0%	-3
CN(C)CCNC(=O)c1ccc(Cl)s1	-11%	5	-1%[46.1 µM]	10%	9%	?
Cc1cc(C)c(NC(=O)/C=C\C(=O)O)c([N+](=O)[O-])c1	22µM*	4	1%[46.1 µM]	-5%[38.3 µM]	10µM*	5
CCc1cc2ccc(OC)cc2nc1SCC(=O)Nc1cc(C)on1	-14%	-4	10µM*	?	1%	?
Cn1c(C(=O)NC2CCCCC2)cc2sccc21	·	6	?	·	0%	?
Cc1cccc(/C=N/n2c(-c3ccncc3)n[nH]c2=S)c1	16µM*	·	-10%	6%	-13%	?
CN(C)C(=O)c1ccc(-c2cc(N(C)Cc3ccco3)ncn2)cc1	·	·	·	0%	?	·
CCOc1cc(S(=O)(=O)N2CCC(c3nc4ccccc4s3)CC2)c(OCC)cc1S(=O)(=O)N1CCCCC1	-12%	2	0%[46.1 µM]	-13%[38.3 µM]	-1%	17
O=C1OC(c2ccc(F)cc2)=C/C1=C\c1ccc([N+](=O)[O-])o1	·	·	-38%	3%	20µM*	·
COc1ccc(O)c(C(=O)C2c3ccccc3C(=O)N2c2ccc(C)cc2)c1 (stereo not drawn)	·	·	46%	·	11µM*	·
Cn1c(C(=O)O)cc2cc(F)ccc21	?	-6	-2%[46.1 µM]	17%[38.3 µM]	?	?
Cc1ccc(C(=O)NC(=S)NCC(=O)c2ccccc2)cc1	-12%	-4	-7%[46.1 µM]	?	?	-29
Fc1ccc(-n2c(-c3ccc4ccccc4n3)n[nH]c2=S)cc1	·	·	-2%	3%	6%	·
CC(C)(C)CC(=O)Nc1nnc(-c2cccs2)s1	?	-13[1.84 µM]	-1%[46.1 µM]	11µM*	?	?
NC(=O)c1cc(N2C(=O)C=CC2=O)ccc1Cl	7.9µM*	-8	?	22%[38.3 µM]	0.79µM*	-13
COc1ccc(N2Cc3cccc(C(=O)NC(C)CCc4ccco4)c3C2=O)cc1 (stereo not drawn)	?	3	-13%[46.1 µM]	20%[38.3 µM]	25µM*	13
Cc1ccc2oc(-c3cccc(NC(=O)c4ccc(Br)o4)c3C)nc2c1	3%	1	-3%[46.1 µM]	20%[38.3 µM]	-1%	?
O=C(/C=C/c1ccccc1)NC(=S)Nc1cccnc1	·	-1	-13%[46.1 µM]	·	13%	-26
C=CCNC(=O)c1scc2c1CCCC2	-14%	8	-14%[46.1 µM]	7%[38.3 µM]	0%	?
O=S(=O)(c1ccccc1)c1cccc(S(=O)(=O)N2CCCCC2)c1	-11%	-6	?	24%[38.3 µM]	2.2µM*	-3
SMILES	HPGD block	IMPase cell inh	NPSR antagonist	IMPase Li cell	ALDH1A1 block	PNC assembly inh
OC(c1ccccc1)c1nc2ccccc2s1 (stereo not drawn)	16µM*	11	-10%[46.1 µM]	-15%[38.3 µM]	7%	-29
COc1ccc(CC(=O)NNC(=S)Nc2ccccc2)cc1Br	-25%	8	-22%[46.1 µM]	-1%[38.3 µM]	?	-1
Cc1sc2nc3ccc(NCc4ccco4)nn3c(=O)c2c1C	?	-18	-16%[46.1 µM]	-14%[38.3 µM]	?	23
O=C(NCc1ccco1)c1nc2c(nnn2Cc2cccc(Cl)c2)c(=O)[nH]1	0.35µM*	3	-14%[46.1 µM]	1%[38.3 µM]	28µM*	57
C/C=C/Cn1c(SCc2ccc(C)cc2)nc2c1c(=O)[nH]c(=O)n2C	14µM*	-7	-18%[46.1 µM]	18%[38.3 µM]	?	?
COc1ccc(-c2nnc3ccc(SC(C(C)=O)C(C)=O)nn23)cc1OC	14µM*	10	3%[46.1 µM]	-1%[38.3 µM]	-10%	-11
C=CCN1C(=O)CSc2ccc(C(=O)NCCC3=CCCCC3)cc21	-14%	-3	-15%[46.1 µM]	34%[38.3 µM]	13µM*	-7
COc1cc(-c2c(C#N)c(N)nc3c2CCCC3)cc(OC)c1OC	-19%	-9	-19%[46.1 µM]	-2%	-2%	-100*
O=C(Cc1ccc(F)cc1)N1CCN=C1SCc1ccc([N+](=O)[O-])cc1	-10%	-3	-27%	9%	8%	33
O=C(NCCCN1CCOCC1)/C(=C/c1cccnc1)NC(=O)c1ccccc1	·	·	15%	-1%	-9%	·
Cc1ccc(CC2CC(=O)N(CCc3ccccc3)C2=O)cc1 (stereo not drawn)	·	·	-4%	18%	-1%	·
Cc1cccc(N=C/C(C(=O)C(F)(F)F)=C(\O)c2ccco2)c1	0%	-5	14%	-4%	-1%	?
COC(=O)c1cc(C(=O)OC)cc(N2C(=O)CC(NNC(=O)c3ccccc3Cl)C2=O)c1 (stereo not drawn)	-15%	·	9%	-6%	?	-99*
CC(=O)c1sc(Nc2ccccn2)nc1C	-17%	?	18%[46.1 µM]	14µM*	20µM*	?
Cn1c(Cn2c(=O)sc3ccccc32)nnc1SCc1ccccn1	·	-7	-6%[46.1 µM]	·	2µM*	-5
CCNC(=O)NC(=O)C(C)Sc1nc2cc(C(=O)OC)ccc2c(=O)n1-c1ccccc1 (stereo not drawn)	-7%	13	-23%[46.1 µM]	-15%[38.3 µM]	22µM*	-19
CCN(CC)S(=O)(=O)c1ccc(NC(=S)NC(=O)CC(C)C)cc1	-15%	·	-27%	9%	-13%	-83*
O=C(CSc1nc2ccc([N+](=O)[O-])cc2s1)c1ccc2ccccc2c1	-4%	·	?	5%	11µM*!	·
CCc1nc(Nc2ccccc2)c2oc3ccccc3c2n1	?	9	-18%[46.1 µM]	36%[38.3 µM]	?	132
C=CCn1c(NCCO)nc2sc3c(c2c1=O)CCC3	-7%	0	-2%[46.1 µM]	12%[38.3 µM]	-3%	-114*
COc1ccc(-c2cn3c(C)c(C(=O)Nc4ccncc4)sc3n2)cc1	?	?	?	5.6µM*	?	?
O=C(CSc1nc2ccccc2s1)N/N=C/c1ccc(C(=O)O)cc1	·	·	10%	6%	3%	·
CCCc1cc(=O)[nH]c(SCC(=O)CSc2nc(CCC)cc(=O)[nH]2)n1	-11%	-11	?	4%[38.3 µM]	14µM*	-21
CCCCOC(=O)Nc1ccc(C(N)=O)cc1	-3%	2	-4%[46.1 µM]	11%[38.3 µM]	11%	?
